The record followed here is PubChem BioAssay (NCI).

Assay [1] can be described thus: NCI Yeast Anticancer Drug Screen. Data for the rad50 strain (AID 155).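 Note: 0% = growth of vehicle-only cultures of the same strain.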 The following applies: S. cerevisiae rad50 strain growth inhibition; at 50.0 µM; stronger effect = higher value. A digest of the protocol: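 Cells are treated with compound, grown, and their growth is then scored against vehicle-only cultures of the same repair-deficient yeast strain.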
The nature of assay [2]: NCI Yeast Anticancer Drug Screen. Data for the mec2-1 strain (AID 157). The following applies: S. cerevisiae mec2-1 strain, at 50.0 µM, stronger effect = higher value. An outline of the steps: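 Growth inhibition is read against vehicle-treated controls after compound exposure of the mec2-1 yeast strain, which is defective in DNA damage repair or cell cycle control.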
Assay [3] in a line: NCI Yeast Anticancer Drug Screen. Data for the sgs1 mgt1 strain (AID 161).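 Note: 0% = growth of cultures given vehicle only.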 The following applies: S. cerevisiae sgs1 mgt1 strain, at 50.0 µM, stronger effect = higher value. An outline of the steps: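 Yeast cells carrying a defined DNA-repair defect were exposed to test compounds. Growth inhibition was measured relative to vehicle-treated controls.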
Assay [4] is described as follows: NCI Yeast Anticancer Drug Screen. Data for the cln2 rad14 strain (AID 165).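 Note: 0% = growth equal to vehicle treated cultures.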 The following applies: S. cerevisiae cln2 rad14 strain, at 50.0 µM, stronger effect = higher value. A digest of the protocol:
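Growth inhibition, relative to vehicle-treated controls, is the read-out. The test organism is a yeast strain with defined genetic alterations, cln2 rad14.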

Assay [5] can be described thus: NCI Yeast Anticancer Drug Screen. Data for the bub3 strain (AID 167). The following applies: S. cerevisiae bub3 mutant strain, at 50.0 µM, stronger effect = higher value. An outline of the steps:
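Part of a panel of yeast mutants defective in DNA damage repair or cell cycle regulation. Each strain is grown with compound, and inhibition is calculated relative to solvent-treated cultures.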

A short description of assay [6]: NCI Yeast Anticancer Drug Screen. Data for the mlh1 rad18 strain (AID 175). The following applies: S. cerevisiae mlh1 rad18 strain growth inhibition; at 50.0 µM; stronger effect = higher value. An outline of the steps:
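Cells of a genetically altered yeast strain, deficient in DNA damage repair, were treated with compound. Their growth was then compared with that of vehicle-treated cultures to give inhibition.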

This is part of a sample that, as a whole, favours compounds with a hit. Of some 79,000 tested, about 15% had one in any assay. A number with no mark means an inactive call. The source made the active and inactive calls. Cut-off read from the data, not from the text of the source: active = growth inhibition above about 70%; inactive = the rest.

In the case of `Cc1cc2c(SCc3ccccc3Cl)nc(N)nc2nc1C`, the growth inhibition is 15.7% in assay [1]; 12.3% in assay [2]; 5.65% in assay [3]; -35% in assay [4]; -12.6% in assay [5]; 31.6% in assay [6].

As for `[N-]=[N+]=Nc1ccccc1Oc1ccccc1`, the growth inhibition in assay [1] is 9.85%; in assay [2], -18.1%; in assay [3], 5.15%; in assay [4] it was 17.7%; in assay [5], -16.6%; in assay [6], 10.5%.

As to `Cc1cc(Cl)ccc1N=C1NC(=O)C(CC(=O)Nc2ccc(Cl)cc2Cl)S1` (stereo not given), the growth inhibition is 14.8% in assay [1]; 13.1% in assay [2]; -2.35% in assay [3]; -46.4% in assay [4]; -4.3% in assay [5]; 19.8% in assay [6].

As to `CC(=O)OCCn1c(Cc2ccc(C)cc2)nn(C(C)=O)c1=O`, the growth inhibition is 16.6% in assay [1]; 5.5% in assay [2]; 11.8% in assay [3]; 3.4% in assay [4]; 5.9% in assay [5]; -0.95% in assay [6].

Regarding `O=C(COc1ccc(Cl)c(Cl)c1)NCc1ccc([N+](=O)[O-])cc1`, the growth inhibition in assay [1] was 0.35%; in assay [2], 28.2%; in assay [3], 20.9%; in assay [4] it was -10.7%; in assay [5], 27.8%; in assay [6], 22.9%.

As for `COc1ccc(OC)c(NC(=O)c2ccc(Cl)c(Cl)c2)c1`, the growth inhibition is -0.5% in assay [1]; 14.3% in assay [2]; 5.45% in assay [3]; -9.25% in assay [4]; 13.6% in assay [5]; 0.85% in assay [6].

Consider `OC(CNCCc1ccccc1)COc1cccc2ccccc12` (stereo not given), for which the growth inhibition in assay [1] was 86.2% (active); in assay [2] it was 92% (active); in assay [3], 96.9% (active); in assay [4], 98.5% (active); in assay [5], 88% (active); in assay [6], 97.2% (active).

As for `CCOC(=O)CSc1nnc(N)s1`, the growth inhibition in assay [1] is 21%; in assay [2], 6.55%; in assay [3] it was -6.15%; in assay [4], 3.15%; in assay [5], -6.75%; in assay [6], -1.5%.

Turning to `CC(=O)N1C(NN(C)C)CCN1c1ccccc1` (stereo not given), the growth inhibition in assay [1] was 36%; in assay [2], -28.9%; in assay [3], 13.6%; in assay [4], -4.75%; in assay [5], -22.5%; in assay [6], 2.95%.

For the compound `Cc1ccc(S(=O)(=O)/C(C#N)=C\N2CCNC2=S)cc1`, the growth inhibition was -11.7% in assay [1]; -24.3% in assay [2]; -6.4% in assay [3]; 13.5% in assay [4]; 4.4% in assay [5]; -2.25% in assay [6].

As for `C=CCc1c(Cl)nc(Cl)nc1Cl`, the growth inhibition was -14.8% in assay [1]; 22.6% in assay [2]; 10.3% in assay [3]; -69.2% in assay [4]; 7.1% in assay [5]; -23.6% in assay [6].

Turning to `c1ccc(-c2nc3ccccc3nc2SCc2cccnc2)cc1`, the growth inhibition in assay [1] was 14.4%; in assay [2], -18.1%; in assay [3], -19.7%; in assay [4] it was -18.2%; in assay [5], -30.8%; in assay [6] it was -9.8%.

Regarding `Cc1ccc(N=N/C(=N/NC(=O)c2cc(Cl)ccc2C(=O)c2ccccc2)c2ccc(N(CCC#N)CCC#N)cc2C)cc1`, the growth inhibition in assay [1] was -8.5%; in assay [2], 2.5%; in assay [3] it was -18.5%; in assay [4], -2.1%; in assay [5], -23.6%; in assay [6] it was 5.2%.

`O=C1C=CC(=O)c2c1ccc1c3ccccc3n(CCCCCn3c4ccccc4c4ccc5c(c43)C(=O)C=CC5=O)c21`: the growth inhibition was -20.8% in assay [1]; -9.85% in assay [2]; -18.2% in assay [3]; 0.8% in assay [4]; -28.4% in assay [5]; -19% in assay [6].

Take `COCCCn1c(-c2ccc(Cl)cc2)nn2c(=O)c3ccccc3nc2c1=O`: the growth inhibition was 20% in assay [1]; -1.75% in assay [2]; 17.2% in assay [3]; 10.2% in assay [4]; 13.4% in assay [5]; 7.45% in assay [6].

Consider `Cc1cc(C)c(N)c(C)n1`, for which the growth inhibition in assay [1] was -14.8%; in assay [2], -9.6%; in assay [3], -22.1%; in assay [4], -1.25%; in assay [5], 1.1%; in assay [6] it was 11.9%.

For the compound `O=C1NC2(CCN(CCCC3(c4ccc(F)cc4)OCCO3)CC2)Oc2ccccc21`, the growth inhibition in assay [1] was -11.6%; in assay [2] it was -35.7%; in assay [3], -1.15%; in assay [4], -11.6%; in assay [5] it was 5.8%; in assay [6], -55.7%.

Consider `Nc1ccc2[nH]c(=S)sc2c1`, for which the growth inhibition is 11.2% in assay [1]; 16.4% in assay [2]; -7.2% in assay [3]; -1.6% in assay [4]; -0.65% in assay [5]; 3.35% in assay [6].

As for `CC(C)c1nnc(NC(=O)CSC(=S)N2CCOCC2)s1`, the growth inhibition is -23.9% in assay [1]; -18.1% in assay [2]; -5.95% in assay [3]; -51.9% in assay [4]; -16.6% in assay [5]; -2.25% in assay [6].

For `COC(=O)c1ccccc1/C=C1\Cc2cc3c(cc2C1=O)CCC3`, the growth inhibition in assay [1] is -31.6%; in assay [2] it was -45%; in assay [3], -1.45%; in assay [4] it was 5.65%; in assay [5], -4.45%; in assay [6], -8.05%.
